Screening results deposited in PubChem by The Scripps Research Institute Molecular Screening Center.
The list is not random: actives were taken first. Their share in the collection is about 1.1%.
COUP-TFII inh = NR2F2 (human) inhibition, primary screen; P24468; HEK293T NGFI-A luciferase reporter, luminescence; inhibition, % at 8.6 µM; 0.7% of 370,000 active;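 active means inhibition above a per-plate cutoff, mean inhibition of test wells between control levels plus 3 SD, cut at about 38% in these data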;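 further: cells cotransfected with COUP-TFII expression vector driving the NGFI-A reporter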
NR5A2 inv ag = inverse agonists of human LRH-1 (NR5A2). O00482. HEK293T StAR-luciferase reporter, LRH-1 transfected, 24 h. inhibition, % at 3.6 µM. 0.13% of 360,000 active. AID 602396;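 active means inhibition above the mean inhibition of all tested compounds plus 3 SD, cut at about 73% in these data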
SRC2 inh = inhibits human steroid receptor coactivator 2; inhibition, % at 9 µM; Q15596; HEK293 GAL4-SRC2 luciferase reporter, luminescence; 0.17% of 370,000 active;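 active means inhibition above the mean inhibition of all tested compounds plus 3 SD, set per campaign, cut at about 52% in these data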
NCOA3 inh = inhibits human SRC3 coactivator; Q9Y6Q9; HEK293 GAL4-SRC3 luciferase reporter, luminescence; inhibition, % at 3.6 µM; 0.17% of 360,000 active;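 active means inhibition above a per-campaign cutoff, the mean of all compounds plus 3 SD, cut at about 60% in these data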;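 further: higher means less SRC3-driven luciferase light from the GAL4 reporter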
Target sequence (Q9Y6Q9 whole entry, looked up, the tested form may be a part): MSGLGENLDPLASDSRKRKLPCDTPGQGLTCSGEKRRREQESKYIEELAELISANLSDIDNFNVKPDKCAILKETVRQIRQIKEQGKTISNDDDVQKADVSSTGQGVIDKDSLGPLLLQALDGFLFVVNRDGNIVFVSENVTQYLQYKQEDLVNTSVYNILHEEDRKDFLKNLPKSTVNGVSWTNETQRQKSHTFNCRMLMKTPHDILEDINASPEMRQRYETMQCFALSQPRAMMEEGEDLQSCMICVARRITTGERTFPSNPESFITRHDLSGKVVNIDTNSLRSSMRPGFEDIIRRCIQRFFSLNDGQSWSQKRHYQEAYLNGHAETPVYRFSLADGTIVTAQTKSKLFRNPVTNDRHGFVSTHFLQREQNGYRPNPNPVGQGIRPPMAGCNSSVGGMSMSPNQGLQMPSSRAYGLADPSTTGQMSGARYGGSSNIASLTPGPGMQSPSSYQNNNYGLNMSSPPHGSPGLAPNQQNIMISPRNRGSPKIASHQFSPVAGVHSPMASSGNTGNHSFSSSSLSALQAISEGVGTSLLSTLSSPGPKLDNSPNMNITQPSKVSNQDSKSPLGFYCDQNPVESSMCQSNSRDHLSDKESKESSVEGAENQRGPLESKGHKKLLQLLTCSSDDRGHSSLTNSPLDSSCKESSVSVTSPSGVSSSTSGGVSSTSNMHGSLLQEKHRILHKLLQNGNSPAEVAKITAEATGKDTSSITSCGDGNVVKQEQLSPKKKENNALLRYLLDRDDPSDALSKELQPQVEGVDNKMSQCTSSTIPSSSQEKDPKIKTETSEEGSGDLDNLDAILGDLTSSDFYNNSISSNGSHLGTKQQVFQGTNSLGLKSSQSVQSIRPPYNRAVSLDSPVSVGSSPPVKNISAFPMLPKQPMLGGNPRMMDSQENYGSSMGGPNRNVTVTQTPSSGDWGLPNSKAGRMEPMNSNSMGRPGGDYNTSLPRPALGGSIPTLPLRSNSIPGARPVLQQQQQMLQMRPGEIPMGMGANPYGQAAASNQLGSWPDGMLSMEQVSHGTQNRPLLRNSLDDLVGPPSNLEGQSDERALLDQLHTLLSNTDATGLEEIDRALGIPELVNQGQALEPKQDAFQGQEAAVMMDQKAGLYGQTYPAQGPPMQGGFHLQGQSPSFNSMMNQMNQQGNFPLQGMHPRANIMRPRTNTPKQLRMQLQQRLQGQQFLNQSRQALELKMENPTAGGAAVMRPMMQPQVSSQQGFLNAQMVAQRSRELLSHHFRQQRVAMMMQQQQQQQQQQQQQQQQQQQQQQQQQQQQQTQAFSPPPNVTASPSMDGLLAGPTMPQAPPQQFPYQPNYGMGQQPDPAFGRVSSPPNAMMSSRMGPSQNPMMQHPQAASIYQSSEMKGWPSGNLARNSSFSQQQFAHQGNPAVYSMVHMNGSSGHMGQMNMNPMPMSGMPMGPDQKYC
GalR3 antag = blocks the human galanin receptor 3 | O60755 | 0.44% of 360,000 active | inhibition, % at 3 µM | HEK293 GalR3-CNG cAMP membrane potential fluorescence; galR3 body fused to GalR1 C-terminus;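 active means inhibition above the screen-wide average plus 3 SD, cut at about 13% in these data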;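 further: forskolin and galanin both at EC90 stimulate the cells; cAMP rise reported by CNG channel membrane potential dye signal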
SRC1 inh = human NCOA1 inhibition; inhibition, % at 3.6 µM; 0.12% of 360,000 active; Q15788; HEK293 GAL4-SRC1 luciferase reporter, luminescence;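 active means inhibition above the campaign mean plus 3 SD, with each screening campaign given its own cutoff, cut at about 60% in these data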
Gal4-VP16 ctr = VP16 inhibition counter-screen for COUP-TFII; shares compounds with COUP-TFII inh; HEK293 Gal4-VP16 luciferase reporter, luminescence; 25% of 2,500 active; AID 687007; inhibition, % at 8.5 µM; in the data active means inhibition above about 13%
NR2F2 inh conf = confirmation of human COUP-TFII (NR2F2) inhibitors. 45% of 2,500 active. inhibition, % at 8.5 µM. HEK293 NGFI-A luciferase reporter, luminescence. shares compounds with COUP-TFII inh;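 active means mean inhibition over three repeats above a set limit taken from the earlier primary screen, cut at about 38% in these data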
A number is an active result; . = inactive; / = no result given.

SMILES	COUP-TFII inh	NR5A2 inv ag	SRC2 inh	NCOA3 inh	GalR3 antag	SRC1 inh	Gal4-VP16 ctr	NR2F2 inh conf
CCN(CC)S(=O)(=O)c1cc(NC(=O)c2ccc3c(c2)NC(=O)C(C)S3)ccc1C (stereo not drawn)	60.6	.	.	.	.	.	.	47.2
c1ccc2c(c1)Nc1cc3ccccc3cc1S2	.	.	.	.	.	.	/	/
COc1ccc(OCc2n(CC(=O)OC3CC(C)CCC3C(C)C)c3ccccc3[n+]2C)cc1 (stereo not drawn)	.	.	.	.	.	.	/	/
CC(=O)NC1CCCCN(Cc2cccc(F)c2)C1=O (stereo not drawn)	.	/	.	/	/	/	/	/
Cc1cc(C)n(-c2ccc(C(=O)Nc3cccc(S(=O)(=O)N(C)C)c3)cc2)n1	43	.	.	.	.	.	14	39
O=C(c1cc2c(s1)-c1ccccc1S(=O)(=O)C2)N1CCN(Cc2ccccc2)CC1	39	.	.	.	.	.	.	.
CCOc1ccc(-c2cc(CCCC(=O)NCc3ccco3)no2)cc1	43	.	60	.	/	.	.	.
Cc1ccc2c(c1)C(CS(=O)(=O)NCCc1ccccc1)NC2 (stereo not drawn)	.	/	.	/	/	/	/	/
C[C@H]1[C@@H](OC(=O)NCc2cccs2)CC[C@@]23CCCN2C(=O)CCC[C@@H]13	.	/	/	/	/	/	/	/
CCn1c2c(c(=N)c3c1CCC3)CCCC2	.	.	.	.	.	.	/	/
Cc1oc(-c2cc(F)ccc2F)nc1CN1CCN(c2ncnc3ccccc23)CC1	43	.	.	.	.	.	.	.
C(=C\c1ccc2ccccc2n1)/c1ccccc1	.	.	.	.	.	.	/	/
CCN1/C(=C/c2cccc[n+]2C)Sc2ccc(OC)cc21	77	.	.	.	.	.	.	46
COc1ccc2c(c1)[nH]c1c(N3CCN(Cc4ccc5c(c4)OCO5)CC3)ncnc12	46	.	.	.	.	.	.	65
CCOc1cccc(/C=N/NC(=S)Nc2ccccc2[N+](=O)[O-])c1O	82	79	60	80	.	84	.	67
CN(C)c1ccc(CNc2ncnc3sccc23)cc1	66	.	.	.	.	.	.	52
CC(=O)Oc1ccccc1C(=O)C=Cc1cccc([N+](=O)[O-])c1	47	.	.	.	28	.	.	.
CNc1nc2c(c(=O)n(C)c(=O)n2C)n1Cc1ccccc1	41	.	.	.	.	.	.	.
c1ccc(-c2ccc(-c3nc(-c4ccccn4)no3)cc2)cc1	63.5	.	66.8	66.4	.	.	70.9	87.8
CC(=O)CC[C@@H]1CC[C@]2(CCCN(S(=O)(=O)C3CCCCC3)C2)O1	.	/	.	/	/	/	/	/
O=C(/C(=C\c1ccccc1)c1nc2ccccc2[nH]1)c1ccc(Cl)cc1	.	.	.	.	.	.	/	/
CC(=O)C1=C(C)N(Cc2ccc(Br)cc2)C(=S)NC1c1cccc(Cl)c1 (stereo not drawn)	.	/	.	/	.	/	/	/
O=C(Nc1ccc2ccccc2c1)NC1CCCCN(Cc2ccc(Cl)cc2)C1=O (stereo not drawn)	.	/	.	/	/	/	/	/
CCOC(=O)C1CCCN(C(=O)c2cccc(S(=O)(=O)N(Cc3ccccc3)c3ccccc3OC)c2)C1 (stereo not drawn)	.	.	.	.	.	.	/	/
O=NN(CCc1ccncc1)c1ccc(OCc2ccccc2)cc1	51	.	.	.	.	.	.	45
SMILES	COUP-TFII inh	NR5A2 inv ag	SRC2 inh	NCOA3 inh	GalR3 antag	SRC1 inh	Gal4-VP16 ctr	NR2F2 inh conf
CC1CN(c2ccnc3cc(Cl)ccc23)CCN1C(=O)c1ccc(Cl)cc1 (stereo not drawn)	50	/	/	/	/	/	.	.
Cc1onc(-c2ccccc2Cl)c1C(=O)Nc1ccccc1	.	.	.	.	.	.	/	/
CCN(CC)c1ccc(Nc2nc(N3CCOCC3)c3ccccc3n2)cc1	60	.	.	.	.	.	.	43
CC(C)/C=C(/C(=O)c1ccc(Cl)cc1Cl)n1cncn1	.	.	.	.	.	.	/	/
Cc1ccc(C(=O)N/C(=C/c2ccco2)C(=O)NC2CCS(=O)(=O)C2)cc1 (stereo not drawn)	.	.	.	.	.	.	/	/
COc1ccccc1OCC(=O)Nc1ccncc1	.	.	.	.	.	.	/	/
COC(=O)[C@H](C)NC(=O)[C@@H]1CCCN1C(=O)CNP(=O)(OCc1ccccc1)OCc1ccccc1	.	/	/	/	/	/	/	/
COC(=O)[C@]12C[C@H](CC(=O)N3CCC(c4ccccc4)CC3)C(=O)N(Cc3ccco3)C1=C[C@H](C(C)C)O[C@@H]2C1CC1	.	/	.	/	/	/	/	/
CCOC(=O)c1c(C)[nH]c(C(=O)COC(=O)/C=C/c2cccc(OC)c2OC)c1C	.	.	.	.	.	.	/	/
O=C(NCC1CCCO1)c1ccc(COc2ccccc2)cc1 (stereo not drawn)	.	.	.	.	.	.	/	/
COc1cccc(C2C3=C(CC(C)(C)CC3=O)Nc3cc4c(cc32)OCO4)c1 (stereo not drawn)	.	.	.	.	.	.	/	/
CCn1c2c(c(=N)c3c1CCC3)CCC2	.	.	.	.	.	.	/	/
CC(C)C[C@H](NC1(C(=O)NC2CCCCC2)CCOCC1)C(=O)NCC(c1ccccc1)c1ccccc1	.	/	/	/	/	/	/	/
O=C(O)c1ccc(NCc2nc3cc4ccccc4cc3[nH]2)cc1	.	.	.	.	.	.	/	/
CCOC(=O)[C@@]12CN(C(=O)OC(C)(C)C)CC=C1N(Cc1ccc(OC)cc1)C(=O)[C@H]2CC(=O)NCCCN1CCCC1=O	.	/	.	/	/	/	/	/
COc1cc(/C=N/NC(N)=S)cc(Br)c1OCc1ccccc1F	52	.	.	.	.	.	24	51
CCCCNC(=O)COC(=O)c1c2c(nc3ccccc13)/C(=C/c1cccs1)CC2	.	.	.	.	.	.	/	/
COc1ccc(-n2c(SCC(=O)Nc3ccc(S(=O)(=O)Nc4nccs4)cc3)nnc2-c2ccco2)cc1	.	/	.	/	/	/	/	/
CCCc1c(-c2ccc(OC)cc2)ncn1CCc1ccccc1OC	47	/	.	/	.	/	.	.
O=c1c2ccccc2nc2n1C(CSCc1ccc(Cl)cc1)CS2 (stereo not drawn)	42	.	.	.	.	.	.	.
CCCCn1c(CN(C)Cc2ccccc2)nc2c1c(=O)n(C)c(=O)n2C	40	.	.	.	.	.	.	.
COc1ccc(CN(C)Cc2nc(Cc3cccc(F)c3)no2)c2cccnc12	60.4	.	.	.	.	.	.	47.4
Cc1ccc(NC(=O)c2ccncc2)cc1S(=O)(=O)N(C)C	.	.	.	.	.	.	/	/
